Laboratory results taken from the supplement of paper PMC6992640.
± gives the standard deviation of the averaged measurements.

Legend:
Assay in all cases: cell viability (% of vehicle); higher = less cytotoxic
Settings in all cases: 10 µM; 72 h
HCI01 = system: HCI01 (cells of a triple-negative basal-like breast cancer xenograft)
HCI03 = system: HCI03 (cells of an ER-positive luminal breast cancer xenograft)
HCI09 = system: HCI09 (cells of a triple-negative luminal androgen receptor type breast cancer xenograft)
HCI11 = system: HCI11 (cells of an ER-positive luminal breast cancer xenograft)
HCI13 = system: HCI13 (cells of an ER-positive luminal breast cancer xenograft)
HCI16 = system: HCI16 (cells of a triple-negative basal-like breast cancer xenograft)
UCD52 = system: UCD52 (cells of a triple-negative basal-like breast cancer xenograft)
WHIM2 = system: WHIM2 (cells of a triple-negative basal-like breast cancer xenograft)
WHIM30 = system: WHIM30 (cells of a triple-negative basal-like breast cancer xenograft)
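Note: PDX cells carrying CMV promoter-driven luciferase, viability read as total photon flux per second by IVIS imaging following D-luciferin, vehicle control 0.1% DMSO.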

Work on `CCc1cc(C(N)=S)ccn1` [Ethionamide] yielded a cell viability (HCI01) of 105 ± 11, a cell viability (HCI03) of 111 and a cell viability (HCI09) of 100 ± 3.6. The cell viability (HCI11) was 104, the cell viability (HCI13) was 136 ± 15 and the cell viability (HCI16) was 100. For the same compound, the cell viability (UCD52) was 82.3 ± 9.9, the cell viability (WHIM2) was 92.7 ± 8.7 and the cell viability (WHIM30) was 98.5 ± 9.4.
`CC(C[N+](C)(C)C)OC(N)=O.[Cl-]` (stereo not drawn) [Bethanechol chloride] showed a cell viability (HCI01) of 86.3 ± 5.2, a cell viability (HCI03) of 88 and a cell viability (HCI09) of 90.8 ± 12. The cell viability (HCI11) was 82.5, the cell viability (HCI13) was 104 ± 14 and the cell viability (HCI16) was 101. It also gave a cell viability (UCD52) of 100 ± 5.9, a cell viability (WHIM2) of 105 ± 6.2 and a cell viability (WHIM30) of 79.4 ± 1.9.
`CC(C)(O/N=C(\C(=O)N[C@@H]1C(=O)N2C(C(=O)[O-])=C(C[n+]3ccccc3)CS[C@H]12)c1csc(N)n1)C(=O)O` [Ceftazidime] was tested, and the cell viability (HCI01) was 101 ± 17, the cell viability (HCI03) was 98.6 and the cell viability (HCI09) was 97.7 ± 0.81. For the same compound, the cell viability (HCI11) was 81.6, the cell viability (HCI13) was 119 ± 8.4 and the cell viability (HCI16) was 149. It also gave a cell viability (UCD52) of 120 ± 15, a cell viability (WHIM2) of 120 ± 3.6 and a cell viability (WHIM30) of 99.7 ± 8.2.
`CC1(C)SC2C(NC(=O)C(N)c3ccc(O)cc3)C(=O)N2C1C(=O)O` (stereo not drawn) [Amoxicillin] showed a cell viability (HCI01) of 123 ± 28, a cell viability (HCI03) of 112 and a cell viability (HCI09) of 103 ± 4.6. The cell viability (HCI11) was 112, the cell viability (HCI13) was 141 ± 17 and the cell viability (HCI16) was 120. For the same compound, the cell viability (UCD52) was 84.9 ± 12, the cell viability (WHIM2) was 138 ± 44 and the cell viability (WHIM30) was 102 ± 10.
Compound `CC(C(=O)O)c1cccc(Oc2ccccc2)c1` (stereo not drawn) [Fenoprofen calcium hydrate] has a cell viability (HCI01) of 98.6 ± 19, a cell viability (HCI03) of 104 and a cell viability (HCI09) of 94.2 ± 14. It also gave a cell viability (HCI11) of 89, a cell viability (HCI13) of 101 ± 6.6 and a cell viability (HCI16) of 120. The cell viability (UCD52) was 85 ± 3.6, the cell viability (WHIM2) was 105 ± 1.2 and the cell viability (WHIM30) was 139 ± 25.
`CC(O)C1C(=O)N2C(C(=O)O)=C(SC3CNC(C(=O)N(C)C)C3)C(C)C12` (stereo not drawn) [Meropenem] showed a cell viability (HCI01) of 103 ± 7, a cell viability (HCI03) of 106 and a cell viability (HCI09) of 87.1 ± 6.1. It also gave a cell viability (HCI11) of 95.1, a cell viability (HCI13) of 98.6 ± 2.3 and a cell viability (HCI16) of 103. It also gave a cell viability (UCD52) of 73.2 ± 6.8, a cell viability (WHIM2) of 83.4 ± 4.6 and a cell viability (WHIM30) of 112 ± 5.1.
In the case of `CC(O)C1C(=O)N2C(C(=O)O)=C(SC3CNC(CNS(N)(=O)=O)C3)C(C)C12.O` (stereo not drawn) [Doripenem Hydrate], the cell viability (HCI01) is reported as 103 ± 1.4, the cell viability (HCI03) is reported as 91.1 and the cell viability (HCI09) is reported as 95.9 ± 7. For the same compound, the cell viability (HCI11) was 84.3, the cell viability (HCI13) was 84.8 ± 5.9 and the cell viability (HCI16) was 95.3. The cell viability (UCD52) was 89.1 ± 5.5, the cell viability (WHIM2) was 93.6 ± 7.5 and the cell viability (WHIM30) was 109 ± 5.1.
`Cl.O=C(Nc1ccccc1)OCC(CN1CCCCC1)OC(=O)Nc1ccccc1` (stereo not drawn) [Diperodon HCl] was tested, and the cell viability (HCI01) was 99 ± 2.1, the cell viability (HCI03) was 124 and the cell viability (HCI09) was 97.9 ± 2.3. It also gave a cell viability (HCI11) of 119, a cell viability (HCI13) of 162 ± 49 and a cell viability (HCI16) of 138. It also gave a cell viability (UCD52) of 84.2 ± 13, a cell viability (WHIM2) of 94.3 ± 20 and a cell viability (WHIM30) of 167 ± 16.
Work on `Cc1noc(NS(=O)(=O)c2ccc(N)cc2)c1C` [Sulfisoxazole] yielded a cell viability (HCI01) of 89.3 ± 28, a cell viability (HCI03) of 121 and a cell viability (HCI09) of 94.4 ± 8.1. For the same compound, the cell viability (HCI11) was 86.9, the cell viability (HCI13) was 107 ± 2.8 and the cell viability (HCI16) was 112. It also gave a cell viability (UCD52) of 99.8 ± 3.5, a cell viability (WHIM2) of 84.1 ± 8.8 and a cell viability (WHIM30) of 117 ± 1.3.
Work on `COc1cnc(NS(=O)(=O)c2ccc(N)cc2)nc1` [Sulfameter] yielded a cell viability (HCI01) of 97.7 ± 24, a cell viability (HCI03) of 142 and a cell viability (HCI09) of 86.1 ± 1.6. For the same compound, the cell viability (HCI11) was 83, the cell viability (HCI13) was 93.22 ± 0.58 and the cell viability (HCI16) was 113. It also gave a cell viability (UCD52) of 80.9 ± 21, a cell viability (WHIM2) of 92.2 ± 18 and a cell viability (WHIM30) of 95.13 ± 0.27.
With `O=N[O-].[Na+]` [Sodium Nitrite] the cell viability (HCI01) was 104 ± 6.4, the cell viability (HCI03) was 95.5 and the cell viability (HCI09) was 90.5 ± 4.7. The cell viability (HCI11) was 91.5, the cell viability (HCI13) was 55.8 ± 2.9 and the cell viability (HCI16) was 108. It also gave a cell viability (UCD52) of 84 ± 5.8, a cell viability (WHIM2) of 114 ± 17 and a cell viability (WHIM30) of 116 ± 21.
For `CCCNC(C)C(=O)Nc1ccccc1C.Cl` (stereo not drawn) [Prilocaine hydrochloride], the cell viability (HCI01) was 147 ± 18, the cell viability (HCI03) was 117 and the cell viability (HCI09) was 112.29 ± 0.067. The cell viability (HCI11) was 113, the cell viability (HCI13) was 83.1 ± 5.5 and the cell viability (HCI16) was 122. For the same compound, the cell viability (UCD52) was 102 ± 16, the cell viability (WHIM2) was 102 ± 6.2 and the cell viability (WHIM30) was 135 ± 5.
Compound `Cl.O=C1CC2(CCCC2)CC(=O)N1CCCCN1CCN(c2ncccn2)CC1` [Buspirone HCl] has a cell viability (HCI01) of 110 ± 16, a cell viability (HCI03) of 95.5 and a cell viability (HCI09) of 91.3 ± 8.6. It also gave a cell viability (HCI11) of 101, a cell viability (HCI13) of 76.7 ± 2 and a cell viability (HCI16) of 119. It also gave a cell viability (UCD52) of 106 ± 3.5, a cell viability (WHIM2) of 104.3 ± 0.12 and a cell viability (WHIM30) of 90.4 ± 8.1.
Work on `Cc1ccc(NC(=O)C2(c3ccc4c(c3)OC(F)(F)O4)CC2)nc1-c1cccc(C(=O)O)c1` yielded a cell viability (HCI01) of 104 ± 31, a cell viability (HCI03) of 89.5 and a cell viability (HCI09) of 78.15 ± 0.74. The cell viability (HCI11) was 101, the cell viability (HCI13) was 66 ± 2.5 and the cell viability (HCI16) was 103. The cell viability (UCD52) was 86.82 ± 0.29, the cell viability (WHIM2) was 92.4 ± 28 and the cell viability (WHIM30) was 157 ± 13.
For `Cc1cccc(C)c1OCC(=O)NC(Cc1ccccc1)C(O)CC(Cc1ccccc1)NC(=O)C(C(C)C)N1CCCNC1=O` (stereo not drawn) [Lopinavir], the cell viability (HCI01) was 83 ± 1.7, the cell viability (HCI03) was 102 and the cell viability (HCI09) was 57.3 ± 20. For the same compound, the cell viability (HCI11) was 88.4, the cell viability (HCI13) was 93.7 ± 6.3 and the cell viability (HCI16) was 116. It also gave a cell viability (UCD52) of 48 ± 4, a cell viability (WHIM2) of 73.6 ± 13 and a cell viability (WHIM30) of 96.4 ± 16.
`C#CCC(Cc1cnc2nc(N)nc(N)c2n1)c1ccc(C(=O)NC(CCC(=O)O)C(=O)O)cc1` (stereo not drawn) [Pralatrexate] was tested, and the cell viability (HCI01) was 134 ± 15, the cell viability (HCI03) was 117 and the cell viability (HCI09) was 102 ± 11. The cell viability (HCI11) was 115, the cell viability (HCI13) was 157 ± 27 and the cell viability (HCI16) was 103. It also gave a cell viability (UCD52) of 110 ± 8.8, a cell viability (WHIM2) of 121 ± 10 and a cell viability (WHIM30) of 117 ± 4.2.
`O=C(O)c1cc(-c2ccccc2)nc2ccccc12` [Cinchophen] gave a cell viability (HCI01) of 157 ± 2.4, a cell viability (HCI03) of 125 and a cell viability (HCI09) of 104 ± 7.1. It also gave a cell viability (HCI11) of 107, a cell viability (HCI13) of 111 ± 1.3 and a cell viability (HCI16) of 124. It also gave a cell viability (UCD52) of 120 ± 4.4, a cell viability (WHIM2) of 138 ± 6.4 and a cell viability (WHIM30) of 139 ± 28.
For `OCC(O)C(O)C(O)CO` (stereo not drawn) [Xylitol], the cell viability (HCI01) was 96.8 ± 14, the cell viability (HCI03) was 133 and the cell viability (HCI09) was 101 ± 15. For the same compound, the cell viability (HCI11) was 95.5, the cell viability (HCI13) was 97 ± 3.2 and the cell viability (HCI16) was 101. For the same compound, the cell viability (UCD52) was 101 ± 7.7, the cell viability (WHIM2) was 90.3 ± 14 and the cell viability (WHIM30) was 83.1 ± 8.9.
`OCC(CO)NC1CC(O)(CO)C(O)C(O)C1O` (stereo not drawn) [Voglibose] was tested, and the cell viability (HCI01) was 106 ± 13, the cell viability (HCI03) was 109 and the cell viability (HCI09) was 93 ± 17. For the same compound, the cell viability (HCI11) was 89.1, the cell viability (HCI13) was 58.7 ± 0.94 and the cell viability (HCI16) was 129. It also gave a cell viability (UCD52) of 80.3 ± 5.1, a cell viability (WHIM2) of 117 ± 27 and a cell viability (WHIM30) of 110 ± 8.8.
Compound `CNCC(O)C(O)C(O)C(O)CO` (stereo not drawn) [Meglumine] has a cell viability (HCI01) of 80.2 ± 19, a cell viability (HCI03) of 93.4 and a cell viability (HCI09) of 97.6 ± 1.5. It also gave a cell viability (HCI11) of 74.4, a cell viability (HCI13) of 142 ± 11 and a cell viability (HCI16) of 110. It also gave a cell viability (UCD52) of 78.3 ± 1.6, a cell viability (WHIM2) of 85.9 ± 25 and a cell viability (WHIM30) of 133 ± 5.2.
In the case of `CC(OC1OCCN(Cc2nc(=O)[nH][nH]2)C1c1ccc(F)cc1)c1cc(C(F)(F)F)cc(C(F)(F)F)c1` (stereo not drawn) [Aprepitant], the cell viability (HCI01) is reported as 81 ± 48, the cell viability (HCI03) is reported as 91.5 and the cell viability (HCI09) is reported as 77.5 ± 16. For the same compound, the cell viability (HCI11) was 86.9, the cell viability (HCI13) was 35.8 ± 4.5 and the cell viability (HCI16) was 66.1. The cell viability (UCD52) was 75.3 ± 3.8, the cell viability (WHIM2) was 100 ± 11 and the cell viability (WHIM30) was 83.6 ± 3.1.
For `CN(C)CCc1c[nH]c2ccc(Cn3cncn3)cc12.O=C(O)c1ccccc1` [Rizatriptan Benzoate], the cell viability (HCI01) was 108 ± 11, the cell viability (HCI03) was 118 and the cell viability (HCI09) was 137 ± 72. The cell viability (HCI11) was 121, the cell viability (HCI13) was 110 ± 21 and the cell viability (HCI16) was 106. The cell viability (UCD52) was 102 ± 9.9, the cell viability (WHIM2) was 86.3 ± 21 and the cell viability (WHIM30) was 124 ± 6.5.
